The source of these data is PubChem BioAssay (NCI).

The panel holds about 83,000 compounds, 20% with a hit somewhere; the sample as a whole holds those more often.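 Negative percent growth values reflect cell death: -40 means 40% of the cells present at the start died, and -100 means all died.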 Unmarked numbers belong to inactive results. Activity calls are given as the source filed them. Rule for the calls: active = growth percent below 10; inactive = the rest.

Some test systems named below: NCI-H23 lung; NCI-H226 lung; NCI-H322M lung; HOP-62 NSCLC; NCI-H460 lung; HOP-92 NSCLC; NCI-H522 lung; A549/ATCC NSCLC; 786-0 renal; COLO 205 colon; DU-145 prostate; K-562 leukemia; MALME-3M melanoma; MDA-MB-231 breast; RXF 393 renal; SF-268 CNS; SF-295 CNS; SF-539 CNS; UACC-257 melanoma; M14 melanoma.
What all share (assay): NCI-60 one-dose screen, 48 h (100 = growth as untreated, 0 = no growth, -100 = all killed)
What all share (conditions): 10 µM unless noted

Consider `COc1ccc(/C=C/C(=O)c2ccc(NC(=O)c3cc4cc5ccccc5nc4s3)cc2)cc1OC`, for which the growth is 87% in the assay on NCI-H23 lung; 86% in the assay on NCI-H226 lung; 84.2% in the assay on NCI-H322M lung; 92.3% in the assay with HOP-62 NSCLC; 99.9% in the assay with NCI-H460 lung; 108% with HOP-92 NSCLC. The growth in the assay with NCI-H522 lung was 95.9%; in the assay with A549/ATCC NSCLC, 105%; with 786-0 renal, 106%; with COLO 205 colon, 99.5%; in the assay with DU-145 prostate, 106%; with K-562 leukemia, 80.6%. Moreover, the growth with MALME-3M melanoma was 98.6%; in the assay with MDA-MB-231 breast, 91.6%; with RXF 393 renal, 111%; in the assay on SF-268 CNS, 98.9%; in the assay on SF-295 CNS, 99.4%; with SF-539 CNS, 99.7%. In addition, the growth was 108% with UACC-257 melanoma and 98.9% with M14 melanoma.

Consider `CCOC(=O)C(C#N)C1CCCCC1` (stereo not drawn), for which the growth with NCI-H23 lung is 93.6%; in the assay with NCI-H226 lung, 83.4%; with NCI-H322M lung it was 92.1%; with HOP-62 NSCLC it was 90.4%; in the assay with NCI-H460 lung, 123%; in the assay on HOP-92 NSCLC, 80.7%. The growth in the assay on NCI-H522 lung was 96.9%; in the assay on A549/ATCC NSCLC it was 105%; with 786-0 renal it was 105%; with COLO 205 colon, 127%; with DU-145 prostate it was 104%; in the assay with K-562 leukemia, 79.3%. Besides, the growth is 95.6% in the assay on MALME-3M melanoma; 81.3% with MDA-MB-231 breast; 99.3% with RXF 393 renal; 91% with SF-268 CNS; 93.5% in the assay on SF-295 CNS; 122% in the assay on SF-539 CNS. In the assay on M14 melanoma, the growth is 101%.

Consider `CCCCCCCCCC(=O)Oc1ccc(/C(=C(/C)Cc2cccc(OC)c2)c2ccc(OCCN(C)C)cc2)cc1`, for which the growth with NCI-H23 lung is 99.3%; in the assay on NCI-H226 lung, 114%; in the assay with NCI-H322M lung, 107%; in the assay with HOP-62 NSCLC it was 111%; in the assay on NCI-H460 lung, 112%; in the assay on HOP-92 NSCLC, 113%. In addition, the growth was 97% in the assay with NCI-H522 lung; 108% in the assay with A549/ATCC NSCLC; 103% with 786-0 renal; 118% in the assay with COLO 205 colon; 108% in the assay on DU-145 prostate; 100% with K-562 leukemia. Further, the growth in the assay on MALME-3M melanoma is 115%; in the assay with MDA-MB-231 breast, 105%; in the assay on RXF 393 renal it was 115%; in the assay on SF-268 CNS, 100%; with SF-295 CNS it was 107%; with SF-539 CNS, 103%. Further, the growth was 110% with UACC-257 melanoma and 105% in the assay with M14 melanoma.

For `N#Cc1c(N)nc(N)nc1Nc1ccc(Br)cc1`, the growth is 102% with NCI-H23 lung; 83.9% with NCI-H226 lung; 89.9% with NCI-H322M lung; 119% in the assay with HOP-62 NSCLC; 96.7% with NCI-H460 lung; 92.3% in the assay with HOP-92 NSCLC. In addition, the growth with NCI-H522 lung is 70.9%; in the assay on A549/ATCC NSCLC it was 78.2%; with 786-0 renal, 123%; with COLO 205 colon it was 135%; with DU-145 prostate, 98.7%; with K-562 leukemia it was 99%. Also, the growth with MALME-3M melanoma was 107%; in the assay on MDA-MB-231 breast it was 87.3%; with RXF 393 renal it was 94.3%; in the assay with SF-268 CNS it was 92.5%; in the assay on SF-295 CNS, 91%; in the assay with SF-539 CNS, 89.6%. Further, the results for the growth in the assay with UACC-257 melanoma and with M14 melanoma were 92% and 163%, respectively.

On to `CC1=NNC(=O)C1C` (stereo not drawn), for which the growth is 100% in the assay with NCI-H23 lung; 93.5% in the assay with NCI-H226 lung; 585% in the assay with NCI-H322M lung; 87.4% with HOP-62 NSCLC; 114% in the assay with NCI-H460 lung; 102% in the assay with HOP-92 NSCLC. The growth with NCI-H522 lung is 85.9%; in the assay on A549/ATCC NSCLC, 98.6%; with 786-0 renal it was 103%; in the assay on COLO 205 colon, 110%; with DU-145 prostate it was 104%; with K-562 leukemia, 97.3%. For the same compound, the growth in the assay on MALME-3M melanoma was 467%; in the assay with MDA-MB-231 breast it was 109%; with RXF 393 renal, 90.5%; in the assay on SF-268 CNS, 107%; in the assay on SF-295 CNS, 110%; in the assay on SF-539 CNS it was 111%. Moreover, the growth with M14 melanoma is 96.8%.

On to `CCN(CC)CCCNc1cc(OC)cc2nc3cc(Cl)ccc3nc12`, for which the growth is -46.7% (active) in the assay with NCI-H23 lung; -20.8% (active) in the assay with NCI-H226 lung; -0.828% (active) in the assay with NCI-H322M lung; -47.3% (active) in the assay with HOP-62 NSCLC; -16.2% (active) in the assay on NCI-H460 lung; -9.1% (active) with HOP-92 NSCLC. Further, the growth in the assay on NCI-H522 lung is -63.2% (active); with A549/ATCC NSCLC, -52.4% (active); in the assay with 786-0 renal, 2.95% (active); with COLO 205 colon, -99.3% (active); in the assay on DU-145 prostate, 0.94% (active); in the assay with K-562 leukemia, -56.5% (active). Moreover, the growth is -84.7% (active) with MALME-3M melanoma; -25.9% (active) in the assay on MDA-MB-231 breast; -10.9% (active) in the assay with RXF 393 renal; -35.5% (active) with SF-268 CNS; 18.1% in the assay on SF-295 CNS; -77.6% (active) with SF-539 CNS. For the same compound, the growth is -79.7% (active) with UACC-257 melanoma and -94.2% (active) with M14 melanoma.

Consider `CCCCCC(=O)Oc1ccc(/C(=C(\C)c2ccccc2)c2ccc(OCCN(CC)CC)cc2)cc1`, for which the growth was 79.8% in the assay on NCI-H23 lung; 93.3% in the assay on NCI-H226 lung; 81% in the assay with NCI-H322M lung; 91.7% in the assay with HOP-62 NSCLC; 52.3% in the assay on NCI-H460 lung; 52.8% in the assay on HOP-92 NSCLC. The growth with NCI-H522 lung was 62.4%; in the assay on A549/ATCC NSCLC, 67.7%; in the assay with 786-0 renal, 57.4%; in the assay with COLO 205 colon it was 15%; in the assay with DU-145 prostate it was 103%; in the assay on K-562 leukemia it was 12.2%. Besides, the growth was 65.3% in the assay with MALME-3M melanoma; 84.8% in the assay with MDA-MB-231 breast; 66.9% in the assay on RXF 393 renal; 71.5% with SF-268 CNS; 79.5% with SF-295 CNS; 46.8% with SF-539 CNS. Further, the growth was 7.01% (active) in the assay with UACC-257 melanoma and 8.98% (active) in the assay on M14 melanoma.
